The list is not random: actives were taken first. Their share in the collection is about 3.3%.
Vaccinia Venus = inhibitors of vaccinia virus (Venus reporter); 0.46% of 330,000 active; Potency, µM (series often up to 36.5 µM), without a hit: top-dose activity change, negative = inhibition, most hits filed as inhibitors; Vaccinia virus Venus reporter expression, fluorescence; AID 720580; calls by dose curve; tested in A549 cells; also: nearly all actives have a fitted effect of over 30% in size
HCV inh = inhibitors of hepatitis C virus infection. Huh7.5.1 HCVcc-Cre infection, luciferase reporter, 44 h. 3.4% of 340,000 active. Potency, µM (doses to about 41.8 µM), without a hit: at the highest dose activity change, negative = inhibition, most hits filed as inhibitors; active = well fitted inhibition curve with a large enough effect; inconclusive = small, poorly fitted or top-dose-only effect, or another doubt; inactive = no such curve, though single readings can be large or run the other way
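Antiviral activity was scored by luciferase reporter output from cells infected with HCVcc-Cre (~0.5 moi) in presence of compound, 44 h infection period, cells seeded 1,000/well 4 h prior.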
VACV mCherry inh = vaccinia inhibition (mCherry reporter); Vaccinia virus mCherry reporter infection, fluorescence; Potency, µM (top dose mostly 36.5 µM), for the others: top-dose activity change, negative = inhibition, most hits filed as inhibitors; 0.63% of 310,000 active; AID 720579; calls by dose curve; tested in A549 cells; also: nearly all actives have a fitted effect of over 35% in size
* = called active by the depositor; i = inactive; ? = inconclusive; · = no result shown; ! = a repeat was not active; [ ] = dose if it differs, or a comment. % is scaled to controls: 0 for no effect and ±100 for the full control effect; potency is read from the fitted curve at half-maximal effect.

SMILES | Vaccinia Venus | HCV inh | VACV mCherry inh
OC1(c2cccnc2)CCN(Cc2ccc3c(c2)CN(Cc2ccc(F)c(F)c2)CCO3)CC1 | -10.6% | · | -12.0%
CC(C)(C)c1ccc(S(=O)(=O)N[C@H]2CC[C@@H](n3cc(C(=O)N4CCCC4)nn3)CC2)cc1 | -22.8% | · | -21.8%
COc1ccc(S(=O)(=O)NCC2(N3CCOCC3)CCCCC2)cc1OC | -13.8% | 2.4% | -6.0%
Cc1ccccc1C(=O)Nc1ccc(-c2nc3ccc(C(=O)c4ccccc4)cc3[nH]2)cc1 | ? | 11.2µM* | ·
CCc1nnc(N/N=C/c2cc(C)c(C)cc2C)n1N | 12.6µM* | 5.3% | 10µM*
COc1ccc(NC(=O)COc2cccc3c2OC(C)(C)C3)c(OC)c1 | -6.2% | ? | i
CCCCC(=O)NC(c1ccccc1Cl)c1ccc2cccnc2c1O (stereo not given) | · | 2.24µM* | ·
O=C(CN1CCC(NC(=O)c2cccc(F)c2)CC1)Nc1ccc(Br)cc1 | -24.2% | 10µM* | -18.2%
CCN(CC)c1ccc(/C=C(\C#N)C(=O)NCc2ccco2)cc1 | · | -27.5% | ·
CCN(CC)C(=O)c1cccc(NC(=O)c2ccc3c(=O)n4c(nc3c2)CCC4)c1 | -11.2% | -20.0% | -15.0%
NC(C(=O)O)c1cc(O)cc(O)c1 (stereo not given) | -9.6% | · | i
CCc1nn2c(=O)cc(COC(=O)c3cccc(NC(=O)COc4ccccc4)c3)nc2s1 | -10.7% | · | i
Cc1ccccc1-c1ccc2c(c1)O[C@H](CN(C)C(=O)C1CC1)[C@@H](C)CN([C@@H](C)CO)S2(=O)=O | ? | · | -12.6%
COCOCCn1cc(CN2CCS(=O)(=O)N(Cc3ccc(-c4cccc(CO)c4)cc3)C(C(C)C)C2=O)nn1 (stereo not given) | -5.6% | · | i
CCOC(=O)N1CCN(C(=O)c2ccc3c(c2)NC(=O)/C(=C/c2ccccc2)S3)CC1 | -13.8% | ? | -21.9%
CCCCCn1c(=O)[nH]c2cc(C(=O)NCCN3CCC(C)CC3)ccc2c1=O | -4.5% | ? | -10.0%
COc1ccc(NS(=O)(=O)c2ccc(N3CCCC3)c(NC(=S)Nc3cccc(C)c3C)c2)cc1 | -19.2% | ? | -27.7%
Cc1sc(NC(=O)c2ccco2)c(C(c2cccnc2)N2CCN(CCO)CC2)c1C (stereo not given) | · | -2.2% | ·
CCn1c(COc2ccccc2OC)nnc1SCC(=O)NC1CCCC1 | -16.5% | 14.0% | -15.8%
CC1=CC(O)C(O)C2(C)C1CC1OC(=O)C(O)C3C(C)C(O)C4(O)OCC13C42 (stereo not given) | 7.94µM* | 13.1% | ?
CCCn1c(/N=C/c2cc(OC)ccc2O)nc2ccccc21 | -17.1% | 11.2% | -24.6%
CCc1ccc(-c2cc(C)no2)cc1S(=O)(=O)N1CCN(c2ccccn2)CC1 | -1.8% | ? | -6.6%
O=C(NNc1c2ccccc2nc2ccccc12)c1ccc(O)cc1 | · | 10µM* | ·
Cc1ccc(OCc2ccc(-c3nc(C#N)c(NCc4ccccc4Cl)o3)o2)cc1 | -22.2% | · | -22.3%
Cc1ccc(C(=O)NCCCN2CCOCC2)cc1Cl | · | 15.2% | ·
SMILES | Vaccinia Venus | HCV inh | VACV mCherry inh
O=[N+]([O-])c1cccc(N=NN(CCO)c2cccc([N+](=O)[O-])c2)c1 | -4.2% | 1.12µM* | 0.0%
CC(NC(=O)CN(C)Cc1nc2ccccc2c(=O)[nH]1)c1ccccc1 (stereo not given) | 4.1% | -8.0% | -6.8%
Cn1c2ccccc2c2nnc(SCC(=O)Nc3cccc(C(=O)O)c3)nc21 | · | 2.1% | ·
CC(=O)N1CCc2c(sc(NC(=O)c3ccc([N+](=O)[O-])o3)c2C#N)C1 | · | -8.5% | ·
COc1cc2c(cc1OC)CN(C(=O)c1ccncc1)CC2 | · | 9.1% | ·
CN(C)CCCN(Cc1ccccc1)C(=S)Nc1cccc(C(F)(F)F)c1 | -15.2% | 11.2µM* | -6.7%
CCOC(=O)C1CCN(C(=O)COc2cccc(C)c2)CC1 | -9.1% | 5.6% | 3.98µM*
COc1cc(CC(=O)Nc2cccc(SC)c2)cc(OC)c1OC | -5.8% | 14.1µM* | i
CC1OC(OC2C=C3CCC4C(CCC5(C)C(c6ccc(=O)oc6)CCC45O)C3(C)CC2)C(O)C(OC2OC(CO)C(O)C(O)C2O)C1O (stereo not given) | 0.0032µM* | 15.8µM* | 0.282µM*
CCCCOCCCNC(=S)Nc1ccc(S(=O)(=O)N2CCOCC2)cc1 | · | -26.4% | ·
COc1ccc(-c2nnc(NC(=O)c3ccc(S(=O)(=O)N4COCC4(C)C)cc3)o2)cc1 | ? | ? | -24.9%
CN1CCN(c2ncc3c(n2)CCN(Cc2ccc(Br)s2)C3)CC1 | -11.0% | · | -7.0%
COc1cc(C)c(NC(=O)COc2cccc3c2OC(C)(C)C3)cc1OC | · | 10µM* | ·
CCCCOc1ccccc1C1CC(=O)Nc2cc(OC)c(OC)cc21 (stereo not given) | 3.6% | · | 6.7%
Cc1ccc(-c2cc(N)n(Cc3ccc(Cl)cc3)n2)cc1 | ? | 10µM* | ·
CCOC(=O)N1CCN(S(=O)(=O)c2ccc(C(=O)NNc3nc4ccc(Cl)cc4s3)cc2)CC1 | ? | 7.08µM* | ?
COc1cccc(/C=N/NC(=O)c2[nH]c(C)c(C(=O)N/N=C/c3cccc(OC)c3)c2C)c1 | -11.8% | 10µM* | -16.9%
Cc1cc(C)c2cc(C#N)c(N3CCCC3)nc2c1 | -14.0% | ? | ?
CCN(CC)CCN(C(=O)c1cc2ccccc2cc1OC)c1nc2ccc(F)cc2s1 | -26.4% | ? | -5.3%
COCC1CCCN(Cc2ccc3c(c2)CN(C(=O)c2ccc(-n4cccn4)cc2)CCO3)C1 (stereo not given) | 4.3% | · | -12.4%
C/C=C/c1ccc(OCC(=O)N(CCOC)c2c(N)n(CCCC)c(=O)[nH]c2=O)c(OC)c1 | -11.7% | 14.4% | -13.0%
CCOC(=O)c1cnc(-n2nc(C)cc2C)nc1NC | · | -13.3% | ·
Nc1ccc(N=Nc2ccccc2O)c(N)c1 | -9.5% | -15.7% | -13.4%
Cc1ccc(-c2nn(-c3ccccc3)cc2CO)cc1 | -23.4% | -2.1% | ?
COc1ccc(NC(=O)CCS(=O)(=O)c2nc(-c3ccc4c(c3)OCO4)cc(C(F)(F)F)n2)cc1 | -14.1% | · | i
SMILES | Vaccinia Venus | HCV inh | VACV mCherry inh
CCOc1ccccc1NC(=O)C(=O)NCCc1sc(-c2cccc(F)c2)nc1C | -2.8% | · | -22.6%
CCCCOc1ccc(CN=C(N)N)cc1Cl | · | 10µM* | ·
COc1ccc(C(=O)C(CN2CCCC2)c2ccccc2)cc1 (stereo not given) | ? | ? | 11.2µM*
Cc1nc(SCc2nc3ccccc3[nH]2)c2oc3ccccc3c2n1 | -19.3% | 25.1µM* | ·
COc1ccccc1C1CC(=O)Nc2cc(C)c(C)cc21 (stereo not given) | -25.6% | ? | -8.8%
C/C(=N\Nc1nncc2ccccc12)c1ccc(C(C)(C)C)cc1 | 2.3% | 2.51µM* | -6.0%
COc1ccc(NC(=O)CSc2nc(C3CC3)nc3ccccc23)cc1 | ? | 11.2µM* | ?
O=C(Nc1ccc2oc(-c3cc(Br)ccc3Cl)nc2c1)c1ccc2ccccc2c1 | -27.3% | · | ?
COc1ccc2c(c1)OC/C(=C/c1ccc(OC)c(OC)c1)C2=O | ? | · | -12.8%
